# Test results published in PubChem BioAssay (NCATS).
# Inconclusive results are not listed. Values without a mark were called inactive. Active and inactive are the calls of the source. Calls come from the whole dose curve; as a rule, active = well fitted inhibition curve with a large enough effect; inconclusive = small, poorly fitted or top-dose-only effect; inactive = flat fitted curve, though single readings scatter.
# System: MKL-2
# Experiment: qHTS assay to identify novel small-molecules to repurpose for Merkel cell carcinoma treatment (AID 1296009); note: nearly all actives have a fitted effect of over 60% in size
# Settings: MCC and control cell lines, CellTiter-Glo viability, 72 h; series mostly up to 46 µM; activity change, negative = cytotoxicity: at the top concentration
# How it was run: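 Viability readout: ATP luminescence (CellTiter-Glo) after 72 hr drug exposure at 37 degree celsius. Dose-response format was 8 points for NPC and 11 points for MIPE; data normalized to in-plate controls.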
# % is set by controls: 0 for no effect and ±100 for the full control effect; potency is the fitted concentration of half-maximal effect.
Compound,Potency,"activity change, negative = cytotoxicity"
CO/C=C(/C(=O)OC)c1ccccc1Oc1cc(Oc2ccccc2C#N)ncn1,13700 nM (active),–
CC(C)(O)C=CC(=O)[C@](C)(O)[C@H]1[C@H](O)C[C@]2(C)[C@@H]3CC=C4[C@@H](C=C(O)C(=O)C4(C)C)[C@]3(C)C(=O)C[C@@]12C,37.2 nM (active),–
C=C[C@@H]1CN2CCC1C[C@H]2[C@H](O)c1ccnc2ccccc12 (stereo not given in full),–,-8.85%
Cc1c(C(=O)c2cccc3ccccc23)c2cccc3c2n1[C@H](CN1CCOCC1)CO3,23500 nM (active),–
c1ccc(CCCN2CCN(CCOC(c3ccccc3)c3ccccc3)CC2)cc1,20900 nM (active),–
CC=C(C)C(=O)N[C@@H](c1ccccc1)[C@@H](O)C(=O)O[C@H]1C[C@@]2(O)[C@@H](OC(=O)c3ccccc3)[C@@H]3[C@]4(OC(C)=O)CO[C@@H]4C[C@H](O)[C@@]3(C)C(=O)[C@H](OC(C)=O)C(=C1C)C2(C)C,–,-21.5%
O=C(O)c1cc(Oc2ccc(C(F)(F)F)cc2Cl)ccc1[N+](=O)[O-],–,13%
S=C(SSC(=S)N1CCCCC1)N1CCCCC1,94.4 nM (active),–
ClC1=C(Cl)[C@]2(Cl)[C@@H]3[C@@H]4C[C@@H]([C@H]5O[C@@H]45)[C@@H]3[C@@]1(Cl)C2(Cl)Cl,–,9.16% [at 92.7 µM]
Cc1c(N)nc([C@H](CC(N)=O)NC[C@@H](N)C(N)=O)nc1C(=O)N[C@H](C(=O)N[C@@H](C)[C@H](O)[C@@H](C)C(=O)N[C@@H](C(=O)NCCc1nc(-c2nc(C(=O)NCCC[S+](C)C)cs2)cs1)[C@@H](C)O)C(O[C@H]1O[C@H](CO)[C@H](O)[C@@H](O)[C@@H]1O[C@H]1O[C@H](CO)[C@@H](O)[C@H](OC(N)=O)[C@H]1O)c1cnc[nH]1 (stereo not given in full),–,-28.9%
C[C@@H]1CC[C@@]2(OC1)O[C@H]1C[C@H]3[C@@H]4CC=C5C[C@@H](O[C@@H]6O[C@H](CO)[C@@H](O[C@@H]7O[C@@H](C)[C@H](O)[C@@H](O)[C@@H]7O)[C@H](O)[C@@H]6O[C@@H]6O[C@@H](C)[C@H](O)[C@@H](O)[C@@H]6O)CC[C@]5(C)[C@@H]4CC[C@]3(C)[C@@H]1[C@H]2C,6620 nM (active),–
CC[C@H]1C=CC=CC[C@@H](C)[C@H](O)[C@@](C)(O)C(=O)[C@@H](C)[C@H](O)[C@@H](C)C(=O)[C@@H](C)[C@H](O)[C@@H](C)C=CC(=O)O[C@@H]2[C@@H](C)[C@H](CC1)O[C@]1(CC[C@H](C)[C@H](C[C@@H](C)O)O1)[C@H]2C,93.5 nM (active),–
COc1ccc2c(c[n+](C)c3c4cc5c(cc4ccc23)OCO5)c1OC,743 nM (active),–
CC(=O)O[C@@]12CO[C@H]1C[C@H](O)[C@@]1(C)C(=O)[C@H](O)C3=C(C)[C@@H](O)C[C@@](O)([C@@H](OC(=O)c4ccccc4)[C@@H]21)C3(C)C,–,-13.2%
CC(=O)[O][Hg][c]1ccccc1,106 nM (active),–
